Legend:
Conditions in all cases: concentration: 1 μM, replicates: in singlicate; n = 1
[1] = test system: T1, RSK4(Kin.Dom.1-N-terminal)
T1 construct: gene RPS6KA6

[2] = test system: T2, RSK4(Kin.Dom.2-C-terminal)
T2 construct: gene RPS6KA6

S6K1 = test system: S6K1
SBK1 = test system: SBK1
SGK2 = test system: SGK2
SGK3 = test system: SGK3
SGK = test system: SGK
SIK2 = test system: SIK2
SIK = test system: SIK
SLK = test system: SLK
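Further: KINOMEscan kinase panel screen.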

Compound	%Inh [1] [%]	%Inh [2] [%]	%Inh (S6K1) [%]	%Inh (SBK1) [%]	%Inh (SGK2) [%]	%Inh (SGK3) [%]	%Inh (SGK) [%]	%Inh (SIK2) [%]	%Inh (SIK) [%]	%Inh (SLK) [%]
Cc1ccc(C(=O)Nc2ccc(Nc3ccnc4cc(-c5nccs5)ccc34)cc2O)cc1.Cl [GW494702]	0	0	11	6	0	0	11	5	4	30
C[C@@H]1CC[C@@H](C(=O)Nc2ccccc2)CN1c1cc(-c2ccc3c(N)n[nH]c3c2)nc(N)n1 [GSK2286062]	0	17	0	26	0	0	0	0	0	1
Nc1ncc(-c2ccc3nccc(-c4ccncc4)c3c2)cc1S(=O)(=O)N1CCOCC1 [GSK1627798]	14	22	0	3	0	7	0	0	0	36
Cc1ccc(C(=O)N2CC[C@@H](O)C2)cc1-n1c(C)cc(OCc2ccc(F)cc2F)c(Br)c1=O	0	2	0	0	0	0	0	27	4	0
O=C(Nc1n[nH]c2nc(-c3ccc(O)cc3)ccc12)C1CC1 [SB-710363]	70	0	40	0	36	15	43	0	0	61
Cl.Cl.NCC(NCc1ccc(-c2ccnc3[nH]ccc23)s1)c1ccccc1 (centres unmarked) [GSK1321565]	55	26	53	57	0	43	55	0	5	74
COc1cc(Nc2nccc(-c3c(-c4cccc(NC(=O)c5c(F)cccc5F)c4)nn4ccccc34)n2)cc(OC)c1OC [GSK323521]	0	23	7	17	26	7	22	0	30	25
Cn1cc(-c2ccc3c(c2)CCN3C(=O)Cc2cccc(F)c2)c2c(N)ncnc21 [GSK2603358]	0	43	12	30	18	2	0	0	4	55
Cl.c1ccc(-c2ccc3c(Nc4ccc5[nH]ccc5c4)ccnc3c2)nc1 [GW440138]	0	34	0	0	0	6	0	0	0	84
Fc1ccc(-c2ncn(C3CCNCC3)c2-c2ccnc(Oc3ccc(-c4ccccc4)cc3)n2)cc1 [SB-245391]	18	9	11	52	18	12	12	4	12	0
FC(F)(F)c1ccc(/C=C/c2cncnc2Nc2ccc3[nH]c(Cc4ccccc4)nc3c2)cc1 [GW709199]	0	0	0	0	0	0	0	4	20	5
NCCCC(NC(=O)c1cc(Br)c(-c2ccnc3[nH]ccc23)s1)c1ccccc1.O=C(O)C(F)(F)F.O=C(O)C(F)(F)F (centres unmarked) [GSK1287544]	8	0	58	44	65	52	54	0	19	14
Cl.Cl.NCC(C(=O)Nc1cc(Br)c(-c2ccnc3[nH]ccc23)s1)c1ccccc1 (centres unmarked) [GSK1269851]	0	2	35	3	0	24	28	0	0	14
Cc1occc1-c1ncc(OC[C@@H](N)Cc2c[nH]c3ccccc23)cc1-c1ccc2[nH]nc(C)c2c1.O=C(O)C(F)(F)F [GSK682037]	61	0	56	19	0	20	0	65	54	95.2
CC(C)c1nc(-c2cccc(NS(=O)(=O)c3c(F)cccc3F)c2F)c(-c2ccnc(Nc3ccc(N4CCOCC4)nc3)n2)s1 [GSK2008607]	10	39	82	40	9	28	40	91.3	99.5	97
COc1ccc(Nc2nccc(N3CCC(NC(=O)Nc4cccc(OC)c4)C3)n2)cc1 (centres unmarked) [GSK1379742]	0	24	0	0	0	0	3	0	0	17

Compound	%Inh [1] [%]	%Inh [2] [%]	%Inh (S6K1) [%]	%Inh (SBK1) [%]	%Inh (SGK2) [%]	%Inh (SGK3) [%]	%Inh (SGK) [%]	%Inh (SIK2) [%]	%Inh (SIK) [%]	%Inh (SLK) [%]
CN(C)Cc1ccc(-c2ccc3c(Nc4ccc(Oc5ccccn5)cc4)ccnc3c2)o1 [GW567148]	17	0	5	8	0	0	0	79	99.2	31
CNC(=O)c1ccccc1Nc1nc(Nc2ccc(N3CCOCC3)cc2)ncc1Cl.Cl [GSK1576028]	99.3	38	97	90.5	50	87	97.1	92.4	99	99.5
Nc1ncc(-c2cccnc2)c2scc(-c3ccc4c(c3)CCN4C(=O)Cc3ccccc3)c12 [GSK683281]	0	26	0	25	0	10	0	4	19	33
COc1cccc(C(=O)Nc2cccc(Oc3ccc4nc(NC(=O)C5CC5)cn4n3)c2)c1	0	0	0	0	0	23	0	27	63	49
CN1CCN(CCCNc2nccc(-c3c(-c4ccc(F)cc4)nn4cc(C(F)(F)F)ccc34)n2)CC1 [GW621581]	0	80	1	8	0	0	12	70	0	42
CC(=O)N1CCN(c2ccc(Nc3nccc(-c4sc(C(C)C)nc4-c4cccc(NS(=O)(=O)c5cccc(Cl)c5)c4)n3)cn2)CC1 [GSK1660437]	0	6	0	16	0	19	16	89	99	72
COc1cccc(-c2ccc3c(NC(=O)C4CC4)n[nH]c3n2)c1 [SB-710903]	5	21	8	0	5	2	19	0	0	30
O=C(Nc1n[nH]c2cc(-c3ccoc3)ccc12)C1CC1 [SB-738481]	3	1	36	0	5	28	1	0	0	2
COc1cc(Nc2nccc(N3CCC(NC(=O)c4cc5ccccc5s4)C3)n2)cc(OC)c1OC (centres unmarked) [GSK1379760]	0	11	17	17	0	10	11	15	14	76
Nc1n[nH]c2cnc(-c3ccccc3)cc12 [SB-642124]	19	15	10	22	31	74	74	2	0	0
COc1cccc(C2=C(Nc3ccc(Cl)c(C(=O)O)c3)C(=O)NC2=O)c1 [SB-390769]	100	0	2	99.9	19	100	0	0	0	16
O=C(Nc1ccccc1F)NC1CCN(c2ccnc(Nc3ccc(F)cc3)n2)CC1 [GSK1379800]	0	6	0	0	0	9	0	0	3	0
COC(=O)Nc1nc2ccc(Oc3ccc(NC(=O)Nc4cc(C(F)(F)F)ccc4F)cc3)cc2n1C.Cl [GW692089]	0	0	1	4	0	20	8	0	1	49
Cn1cc(-c2[nH]c3cc(NC(=O)[C@H](N)C4CCCCC4)cc4c3c2C=NNC4=O)cn1	86	35	76	96.2	83	99.1	95.7	95.2	90.8	14
Clc1ccc(-c2nn3ncccc3c2-c2ccnc(Nc3ccc4c(c3)OCCO4)n2)cc1 [GW829116]	0	88	9	0	0	0	35	30	1	87
COc1cc(Nc2nccc(N3CCC(NC(=O)Nc4cccc(C(C)=O)c4)C3)n2)cc(OC)c1OC (centres unmarked) [GSK1379753]	15	12	19	11	5	0	0	0	0	30

Reference: article PMC5540273 (PLoS ONE, 2017)
